Bioassay records: PubChem, National Center for Advancing Translational Sciences (NCATS)
This is a sample that favours compounds with a hit; in the whole collection about 3.6% have one here.
HepG2 tox: HepG2 cytotoxicity, counter-screen for TGF-b inhibitors; hit rate 0.76% among 410,000; HepG2 CAGA-GFP viability, ATP luminescence, 18 h; Potency, µM (series often up to 46.1 µM), actives largely listed as cytotoxic
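CellTiter-Glo luminescence gave cytotoxicity after 18 hours at 37 degrees C. The cells were HepG2 CAGA-GFP in 1% FBS DMEM, stimulated with 500 pg/mL TGF-beta after compound addition. %Activity was normalised to no-cell wells (complete cell-killing) and DMSO (no toxicity), and curves were fitted and classified.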
Nrf2 activator: Nrf2 pathway activation | AREc32 ARE-luciferase reporter (MCF7-derived line), luminescence, 24 h | Potency, µM (titrated, usually from 46.1 µM), actives largely listed as activators | hit rate 0.31% among 410,000; also: nearly all actives have a fitted effect of over 65% in size
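Luciferase luminescence (Steady-Glo, 30 min at room temperature) served as the read-out of ARE activation in AREc32 cells treated with compounds for 24 hr at 37 deg C.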
TGFb SMAD3 inh: TGF-b pathway inhibition. HepG2 CAGA-GFP TGF-b/SMAD3 reporter, GFP fluorescence, 18 h; TGF-beta stimulated, 500 pg/mL final. Potency, µM (top dose mostly 46.1 µM), usual class: inhibitors. hit rate 1.2% among 410,000. AID 588855; also: nearly all actives have a fitted effect of over 65% in size
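Read-out: total well GFP (ex488/em500-530) summed from mean per-cell fluorescence. Cells: HEPG2 CAGA-GFP, 1% FBS DMEM, 18 h at 37 degrees C with 500 pg/mL final TGF-beta. Unstimulated wells served as the full-inhibition control; stimulated DMSO wells = 0%.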
A549 tox-1: A549 cytotoxicity, counter-screen for Nrf2 inhibitors | A549 ARE-Fluc cells, CellTiter-Fluor viability, 18-24 h | Potency, µM (titrated, usually from 46 µM), hits mostly inhibitors | hit rate 0.16% among 390,000
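Cytotoxicity counterscreen: CellTiter-Fluor fluorescence was measured in A549 ARE_Fluc cells after 18-24 h of compound exposure in a concentration series. The subsequent BugLite luminescent read reports ARE-luciferase activity.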
Nrf2 inh: inhibitors of Nrf2 signaling | hit rate 2.1% among 360,000 | Potency, µM (titrated, usually from 46 µM), hits mostly inhibitors | A549 ARE-Fluc reporter, luciferase luminescence, 18-24 h | AID 504444; also: nearly all actives have a fitted effect of over 60% in size
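Quantitative HTS in A549 cells stably bearing an antioxidant response element-firefly luciferase construct. Inhibition of Nrf2-driven transcription was scored by luminescence after 18-24 h of compound exposure at 37 °C.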
FLuc enzyme inh: counter-screen for Nrf2 inhibitors: firefly luciferase enzyme inhibition; hit rate 4% among 1,400; shares compounds with Nrf2 inh; purified firefly luciferase, luminescence inhibition; Potency, µM (series often up to 57.5 µM), hits mostly inhibitors; also: nearly all actives have a fitted effect of over 65% in size
Target sequence (P08659 whole entry, looked up): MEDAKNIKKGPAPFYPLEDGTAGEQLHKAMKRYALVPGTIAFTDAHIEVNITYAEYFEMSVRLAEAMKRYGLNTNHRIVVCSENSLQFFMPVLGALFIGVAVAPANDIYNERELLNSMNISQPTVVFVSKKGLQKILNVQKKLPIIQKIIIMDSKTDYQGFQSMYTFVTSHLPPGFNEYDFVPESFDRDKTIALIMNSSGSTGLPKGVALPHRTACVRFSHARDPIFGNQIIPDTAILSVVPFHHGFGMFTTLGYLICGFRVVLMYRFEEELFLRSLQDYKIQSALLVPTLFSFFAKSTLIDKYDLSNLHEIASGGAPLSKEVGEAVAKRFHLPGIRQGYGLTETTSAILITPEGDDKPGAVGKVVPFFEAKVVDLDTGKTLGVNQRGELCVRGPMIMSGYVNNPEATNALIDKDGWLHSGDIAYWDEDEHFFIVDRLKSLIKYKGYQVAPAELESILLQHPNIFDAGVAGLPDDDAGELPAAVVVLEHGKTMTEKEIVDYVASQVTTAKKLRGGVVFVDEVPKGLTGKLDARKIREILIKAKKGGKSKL
A549 tox-2: counter-screen for Nrf2 inhibitors: cytotoxicity in A549 ARE cells. A549 ARE-Fluc cells, cytotoxicity counterscreen. hit rate 2% among 1,400. shares compounds with Nrf2 inh. Potency, µM (highest dose often 46.1 µM), actives largely listed as inhibitors;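 also: cells exposed to compounds for 18 to 24 hours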
ARE-Fluc inh: Nrf2 inhibition confirmed, A549 ARE-luciferase; shares compounds with Nrf2 inh; A549 ARE-firefly luciferase reporter, luminescence; Potency, µM (series often up to 46.1 µM), hits mostly inhibitors; hit rate 74% among 1,400; AID 720524; also: nearly all actives have a fitted effect of over 65% in size
A number is an active result; – = inactive; ? = inconclusive; · = no result given; [ ] = dose if it differs, or a comment. Calls follow the shape of the dose curve; as a rule, active = well fitted curve in the direction sought with a large enough effect; inconclusive = small, poorly fitted or top-dose-only effect, or another doubt; inactive = no such curve, though single readings can be large; an effect the other way counts as inactive or inconclusive.

SMILES	HepG2 tox	Nrf2 activator	TGFb SMAD3 inh	A549 tox-1	Nrf2 inh	others
C=C(c1nc2ccccc2s1)C1Cc2cccc3c2N(CCC3)C1 (centres undefined)	7.1µM	·	4µM	·	·	FLuc enzyme inh=12µM;A549 tox-2=–;ARE-Fluc inh=2.6µM
Cc1cccc(Nc2cc(C)nc3ccccc23)c1	–	–	–	?	?
Cc1c(N=Cc2ccc(Br)s2)cccc1[N+](=O)[O-]	–	–	–	–	–
Cc1cccc(C)c1NC(=O)CSc1nnc(-c2ccoc2C)n1C	–	–	–	–	–
CCCN(CCC)Cc1c(C(=O)N/N=C/c2cccs2)nnn1-c1nonc1N	–	–	–	–	–
COc1ccc(-n2c(-c3ccccc3)nc(=S)c3c2CCCC3)cc1	–	–	–	–	·
CC(=O)OCC(=O)C1(O)CCC2C3CCC4=CC(=O)CCC4(C)C3(Cl)C(O)CC21C (centres undefined)	–	–	–	–	1.2µM	FLuc enzyme inh=–;A549 tox-2=–;ARE-Fluc inh=0.52µM
CCOC(=O)CSc1nc2sc(C)c(C)c2c(=O)[nH]1	–	–	–	–	?
CC(C)NS(=O)(=O)c1ccc(NC(=S)NC(=O)c2ccc(-c3ccccc3)cc2)cc1	–	–	–	–	2.1µM	FLuc enzyme inh=–;A549 tox-2=–;ARE-Fluc inh=4.6µM
CC(C)Cn1c(N)c(C(=O)CSc2ccc3c(c2)OCCO3)c(=O)n(C)c1=O	–	–	–	–	0.65µM	FLuc enzyme inh=–;A549 tox-2=–;ARE-Fluc inh=1.8µM
c1ccc(-c2nnc(-c3ccccn3)nc2NC2CCCCC2)cc1	–	–	?	?	1.8µM	FLuc enzyme inh=–;A549 tox-2=?;ARE-Fluc inh=4.1µM
Cc1ccc(S(=O)(=O)N2C[C@@H]3CCCC[C@@H]3[C@@H](C)[C@H]2c2cn(Cc3ccccc3)c3ncccc23)cc1	–	–	?	–	5.2µM	FLuc enzyme inh=–;A549 tox-2=–;ARE-Fluc inh=5.2µM
CCN1/C(=C/c2ccc3cc(C)cc(C)c3[n+]2CC)Sc2cc(C)ccc21	–	–	–	16µM	?	FLuc enzyme inh=–;A549 tox-2=?;ARE-Fluc inh=1.6µM
Cc1nc2nc(N)nc(OCc3ccccc3)c2nc1C	–	–	–	–	–
CN(C)c1c(Br)cc(C=O)cc1Br	–	·	–	·	·
CC(C)(CNC(=O)CO/N=C1/C=C2CCC3C(C(O)C[C@@]4(C)C3CC[C@]4(O)C(=O)CO)[C@@]2(C)CC1)C(O)C(=O)O (some centres undefined)	–	–	–	–	1.8µM	FLuc enzyme inh=–;A549 tox-2=–
COc1ccc(-c2c([C@H]3[C@H]4C=CC[C@@H](C)[C@@H]4C(=O)N3Cc3ccccc3)ccc3ccccc23)cc1OC	–	–	?	?	18.4µM
Cc1ccc2nc(Nc3nc(-c4ccccc4)cc(=O)[nH]3)nc(C)c2c1	–	–	?	?	?
Cc1cc(NC(=S)N(Cc2cccc(Br)c2)CC2CCC(C(=O)O)CC2)ccc1Cl (centres undefined)	–	–	–	–	–
CCCC(=O)O[C@]1(C(=O)CO)CC[C@H]2[C@@H]3CCC4=CC(=O)CC[C@]4(C)[C@H]3[C@@H](O)C[C@@]21C	–	–	–	–	0.023µM	FLuc enzyme inh=–;A549 tox-2=–;ARE-Fluc inh=0.015µM
COc1ccccc1NC(=S)NCCC(c1ccccc1)c1ccccc1	–	–	13µM	–	–
COCCCNc1nc(N)c([N+](=O)[O-])c(Nc2cc(OC)ccc2OC)n1	–	–	?	–	–
Cc1cc(C)cc(NS(=O)(=O)c2ccc3c(c2)c(=O)n(C)c(=O)n3C)c1	–	–	–	–	8.2µM	FLuc enzyme inh=–;A549 tox-2=–;ARE-Fluc inh=7.3µM
Cc1ccc(CNC(=O)C(=O)NCCC2CCCCN2S(=O)(=O)c2ccc(C)cc2)cc1 (centres undefined)	–	–	–	–	?
CS(=O)(=O)N1CCCC(C(=O)NCc2ccc(F)cc2)C1 (centres undefined)	–	–	–	–	–
SMILES	HepG2 tox	Nrf2 activator	TGFb SMAD3 inh	A549 tox-1	Nrf2 inh	others
Cc1ccc(N=C2CCCN2Cc2ccccc2)c(C#N)c1	–	–	–	–	–
COc1ccc(C)cc1NC(=O)C1CCC(CNS(=O)(=O)c2ccc3c(c2)CCCC(=O)N3)CC1 (centres undefined)	–	–	–	?	7.3µM	FLuc enzyme inh=–;A549 tox-2=–;ARE-Fluc inh=7.3µM
Cc1ccnc(N2C3CCC2CC(O)(c2ccccc2)C3)n1 (centres undefined)	–	–	–	–	–
CCN(c1ccccc1)S(=O)(=O)c1ccc(C(=O)Nc2nnc(-c3ccco3)o2)cc1	–	–	?	–	5.2µM	FLuc enzyme inh=–;A549 tox-2=–;ARE-Fluc inh=5.2µM
COc1ccc2sc(N(CCCN(C)C)C(=O)c3ccc(C(=O)c4ccccc4)cc3)nc2c1	–	–	?	–	–
CN1CCN(CCNC(=O)c2cnn(-c3cccc(Cl)c3)c2C2CCN(C(=O)OC(C)(C)C)CC2)CC1	–	–	–	–	?
Cc1ccc(Nc2nc(N)nc(CCl)n2)cc1	–	?	?	–	–
COc1ccc(CCCNC(=O)C2(C)Cc3c(-c4cccc(C(N)=O)c4)ccnc3O2)cc1 (centres undefined)	–	–	–	·	·
CCOC(=O)N1CCN(C(=O)c2ccc(Cn3c(=S)[nH]c4ccc(Br)cc4c3=O)cc2)CC1	–	–	–	?	4.1µM	FLuc enzyme inh=–;A549 tox-2=?;ARE-Fluc inh=8.2µM
CSc1ccc(CN(C)C(=O)c2cccc(S(=O)(=O)N3CCN(Cc4ccccc4)CC3)c2)cc1	–	–	?	–	5.8µM	FLuc enzyme inh=–;A549 tox-2=–;ARE-Fluc inh=?
O=C(Nc1ccc(C(=O)NC2CCCCC2)cc1)c1cccnc1	–	–	–	–	?	FLuc enzyme inh=–;A549 tox-2=–;ARE-Fluc inh=?
CN(CCOc1ccc(Cl)cc1)C(=O)c1cccc(S(=O)(=O)N2CCN(Cc3ccccc3)CC2)c1	–	–	?	–	8.2µM	FLuc enzyme inh=–;A549 tox-2=–;ARE-Fluc inh=9.2µM
CCOC(=O)N1CCN(C(=O)C2CCCN(S(=O)(=O)c3ccccc3)C2)CC1 (centres undefined)	–	–	–	–	–
CCCC(=O)c1ccc(N2CCC(C)CC2)c(F)c1	–	–	–	–	?
ON=C1c2ccccc2-c2ccc(Br)cc21	–	–	–	–	–
c1ccc(N=Nc2ccc3cccccc2-3)cc1	–	?	–	?	–
COc1ccc(OC)c(Nc2nc(N)nc(CCl)n2)c1	–	–	–	–	–
COc1cc(C(=O)Nc2sc3c(c2C(=O)O)CCC(C)C3)cc(OC)c1OC (centres undefined)	–	–	–	–	5.2µM	FLuc enzyme inh=–;A549 tox-2=–;ARE-Fluc inh=7.3µM
O=C1C=C(Nc2ccccc2)CC(c2ccccc2)C1 (centres undefined)	–	–	–	–	–
CC(=O)OCC(=O)C1(O)CCC2C3CCC4=CC(=O)C=CC4(C)C3C(O)CC21C (centres undefined)	–	–	–	–	0.029µM	FLuc enzyme inh=–;A549 tox-2=–;ARE-Fluc inh=0.058µM
O=C(c1cc2cc(F)ccc2[nH]1)N1CCN(c2cccc(Cl)c2)CC1	–	–	–	–	–
Cc1ccc(NC(=O)C2CCCN(C(=O)c3ccc(Cl)cc3)C2)cc1S(=O)(=O)N1CCOCC1 (centres undefined)	–	–	–	?	7.3µM	FLuc enzyme inh=–;A549 tox-2=–;ARE-Fluc inh=13µM
O=C(O)C1C2C=CC(O2)C1C(=O)NCCC1=CCCCC1 (centres undefined)	–	–	–	–	–
